# Assay results as given in the supplement of paper PMC10338343.
# ± gives the standard deviation. Over roughly 5,500 sequences, “pre-steady-state target cleavage rate” has its median near 0.1; the highest 2% begin near 0.64. The full list was thinned out, with the highest values kept by preference.
# Tested on: MIWI (PIWIL1) piRISC loaded with piRNA #2 (30 nt)
# Experiment: pre-steady-state target cleavage rate (min^-1); MIWI and MILI are mouse PIWI proteins and EfPiwi is from a freshwater sponge; tags in brackets are library labels; higher = faster piRNA-guided slicing of the target
# Details: guide: piRNA #2 5'p-UUAGGUAACCCAGUAGAUCCAGAGGAAUUC; auxiliary factor: 500 nM mouse GTSF1
# How it was run: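 The pre-steady-state cleavage rate came from a burst-and-steady-state fit to pooled data from three Cleave-'n-Seq trials, in which uncleaved targets were sequenced and normalised to depth and to weakly complementary targets. Each reaction held 0.1 nM transcribed, DNA-blocked target RNA library and 1 nM active affinity-purified piRISC carrying one synthetic guide, with or without 500 nM GTSF1 partner protein, in HEPES–potassium acetate buffer at 33 °C for 0–8 or 0–960 min. k3 was capped at 0.0001 min^-1.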
row,Sequence,pre-steady-state target cleavage rate
1,CUUAACCUGUGGAUCUACUGGGUAACCUAA,0.0751 ± 0.013
2,CAAUUCCUCUGGUUCUACUGGGAUACCUAA,0.145 ± 0.038
3,CUUAUACCUCUGGAUCUACUGGGUUACCUAA,0.389 ± 0.061
4,CUUUUCCUCUCGAUCUACUGGGUUUCCUAA,0.509 ± 0.058
5,CAAUUCCUCUGCAUCUACUGGGUUACCUAA,0.57 ± 0.049
6,GAAUUCCUCACCAUCUACUGGGUUACCUAA,0.455 ± 0.051
7,CUUAAGGACGGGAUCUACUGGGUUACCUAA,0.0681 ± 0.038
8,CAAUUCCUCUCGGAUCUACUGGGUUACCUAA,0.506 ± 0.065
9,CUUAAGCUCCUGGAUCUACUGGGUUACCUAA,0.181 ± 0.021
10,GAAUUCCUCCGGAUCUACUGGGUUACCUAA,0.407 ± 0.058
11,CUAUUCCUCAGGUUCUACUGGGUUACCUAA,0.584 ± 0.05
12,CUAAUCCUCUGGAUCAACUGGGUUACCUAA,0.381 ± 0.043
13,GAAUUCCUCUGGAUCUACUGAGUUACCUAA,0.67 ± 0.046
14,CAAUUCCUCUGGAUCUUCUGGGUUACCUAA,0.49 ± 0.065
15,CUUAACCUCUGGAUCUACUGGAGUUACCUAA,0.00317 ± 0.0031
16,CUUUUCCUCUGGAUCUACUGGGUUACCAUAA,0.422 ± 0.047
17,CUUUUCCACUCGAUCUACUGGGUUACCUAA,0.547 ± 0.033
18,CUUAUCCUCUGGAUCUACUCGGUUACCUAA,0.0981 ± 0.018
19,CUUAAGGAGUAGAUCUACUGGGUUACCUAA,0.00567 ± 0.0048
20,GUAUACCUCUGGAUCUACUGGGUUACCUAA,0.642 ± 0.23
21,CAAUUCCUCUAGGAUCUACUGGGUUACCUAA,0.434 ± 0.048
22,GUAUUCCUCAGGAUCUACUGGGUUACCUAA,0.0863 ± 0.033
23,CUAUUCCUCUCGAUCUACUGGGUUACCUUA,0.583 ± 0.056

row,Sequence,pre-steady-state target cleavage rate
1,GAAUACCUCUGGAUCUACUGGGUAACCUAA,0.168 ± 0.035
2,CUUUUCCUCAGGAUCUACUGGGUUACGUAA,0.523 ± 0.067
3,CUUAAGGUAUGGAUCUACUGGGUUACCUAA,0.323 ± 0.035
4,CUAUUCCUCUAGAUCUACUGGGUUACCUAA,0.67 ± 0.042
5,CUUAACCUCUGGAUGUUCUGGGUUACCUAA,0.244 ± 0.019
6,CUUAUCCUCUCCAUCUACUGGGUUACCUAA,0.422 ± 0.033
7,CAAUUCCUCUCGAUCUACUGGGUUACCUAA,0.822 ± 0.063
8,CAAUUCCACUGGUUCUACUGGGUUACCUAA,0.593 ± 0.041
9,CUAUUCCUCUGGAAGUACUGGGUUACCUAA,0.631 ± 0.046
10,CUUAUGCUCUGGAUCUACUGGGUUACCUAA,0.124 ± 0.02
11,CUAUUCCUGUGGAUCUACUGGCUUACCUAA,0.0662 ± 0.017
12,GUAUUCCUCUGGUUCUACUGGGUUACCUAA,0.0955 ± 0.034
13,CAAUUCCUCAGGAUCUACUGGGUUACCUUA,0.604 ± 0.075
14,CUUAUCCUCUGGAUGCUACUGGGUUACCUAA,0.277 ± 0.034
15,GAAUUCCUCUGGAACUACUGGGUUACGUAA,0.657 ± 0.04
16,CAAUUCCUCUGGAUCUACUGGGUUACAUAA,0.739 ± 0.053
17,CUUAAGCUCUGGAUCUACUGGGUAACCAAA,0.0234 ± 0.0094
18,CUAUUCCUCUGGUUCUACUGGGUUUCCUAA,1.05 ± 0.44
19,CUAUACCUCUGGAUCUACUGCGUUACCUAA,0.732 ± 0.066
20,CUUAACCUCUGGAACUACUGGGUUAGCUAA,0.103 ± 0.016
21,CUUAACCUCUCGAUGUACUGGGUUACCUAA,0.421 ± 0.029
22,CUAUUACCUCUGGAUCUACUGGGUUACCUAA,0.227 ± 0.041
23,CUAUUCCUCUGGAUGUACUGGGUUACCUUA,0.403 ± 0.043

row,Sequence,pre-steady-state target cleavage rate
1,GAAUUCCUCUGGAUCUAGUGGGAUACCUAA,0.0616 ± 0.011
2,CUUAACCUCUGAAUCUACUGGGUUACCUAA,0.158 ± 0.019
3,CUUUUCCUCUGGAUCUACUGCGUAACCUAA,0.174 ± 0.032
4,CUUAACCUGUGGAACUACUGGGUUACCUAA,0.177 ± 0.048
5,CUUUUCCUCUCGAUCUACUGCGUUACCUAA,0.845 ± 0.072
6,CUAUUCCUCUGGAACUACUGGGUUUCCUAA,0.337 ± 0.12
7,CUAAACCUCUGGAUCUACUGGGUUACCUAA,0.266 ± 0.04
8,CUAUUCCUCUGGAUCUACUGGGUUACAUAA,0.739 ± 0.051
9,CUAUUCCUCUGGAUCUACUGAGUUACCUAA,0.823 ± 0.06
10,CUAUUCCUCUGCAUCUACUGGGUUACCUAA,0.463 ± 0.04
11,GAAUUCCUCUGGCUCUACUGGGUUACCUAA,0.586 ± 0.038
12,GAAAUCCUCUGGUUCUACUGGGUUACCUAA,0.624 ± 0.05
13,CUUAAGGUCUGGAUCUACUGGGUUACCAUA,0.203 ± 0.029
14,CAAUUCCUCUGGGUCUACUGGGUUACCUAA,0.562 ± 0.037
15,CUUAUCCUGUGGAUCUACUGGGUUACCAAA,0.166 ± 0.038
16,GAAUUCCUCUAGGAUCUACUGGGUUACCUAA,0.348 ± 0.074
17,CUUAAGGAGUGGAUCUACUGGGUUACCAUA,0.0428 ± 0.015
18,GAAUUCCUCUGCAUCUACUGCGUUACCUAA,0.591 ± 0.054
19,CAAUUCCUCUGGAUCCUACUGGGUUACCUAA,0.29 ± 0.055
20,GAAUUCCUCUCCAUCUACUGGGUUACCUAA,0.706 ± 0.051
21,CAAUACCUCUGGUUCUACUGGGUUACCUAA,0.909 ± 0.066
22,CUUAUCCUCUGCAUCUACUGCGUUACCUAA,0.377 ± 0.032
23,CUUAAGGUCUGGAUCUACUGCGUUACCAAA,0.109 ± 0.029

row,Sequence,pre-steady-state target cleavage rate
1,CUUUUCCUCUGGAUCUACACCGUUACCUAA,0.0786 ± 0.0085
2,CUUUUCCUCUUGAUCUACUGGGUUACCUAA,0.705 ± 0.039
3,CUUAUCCUGUGGAUCUACUGGGUUACCUAA,0.443 ± 0.056
4,GAUUUCCUCAGGAUCUACUGGGUUACCUAA,0.459 ± 0.046
5,CUUAACCUCAGGAUCUAGUGGGUUACCUAA,0.128 ± 0.017
6,CUAAUCCUCUGGAUCUACUGGGUUACCUAA,0.412 ± 0.061
7,GAAUUCCUCAGGAUCUACUGCGUUACCUAA,0.518 ± 0.048
8,CUUAUCCUCUGGAUCUACUGGGUUACCAUAA,0.452 ± 0.06
9,CAAUUCCUCUGGAUCUACUGGGUAACCUAA,0.263 ± 0.049
10,CUUAAGGAGUGGAACUACUGGGUUACCUAA,0.0357 ± 0.024
11,CUUUUCCUCUGGAUCUACUGGGUUACAUAA,0.738 ± 0.042
12,CUAUUCCUCUGGAUCUACUCCGUUACCUAA,0.0198 ± 0.0061
13,CUUAACCUCUCGAUCUACUGGGUUACGUAA,0.551 ± 0.037
14,GAAUUCCUCAGGAUCUACUGGGUUACCUAA,0.483 ± 0.048
15,CUAUUCCUCUGGAUCUACUGUGUUACCUAA,0.696 ± 0.073
16,CUAUUCCUCUCGAUCUACUGCGUUACCUAA,0.948 ± 0.092
17,CUUAUCCUCUGGAUCAUCUGGGUUACCUAA,0.246 ± 0.028
18,GAAUUCCUCUUGAUCUACUGGGUUACCUAA,0.74 ± 0.037
19,CAAUUCCUCUCCAUCUACUGGGUUACCUAA,0.829 ± 0.057
20,CAAUUCCUCAGGAUCUUCUGGGUUACCUAA,0.485 ± 0.058
21,CUAUUCCUCUGGAUCUACUGGGUUACGUAA,0.63 ± 0.047
22,CUAUUCCUCUGGCUCUACUGGGUUACCUAA,0.612 ± 0.042
23,CUUUUCCUCUGGUUCUACUGGGUUACCUAA,0.621 ± 0.042
